# Assay results: PubChem BioAssay (NCATS)
# Inconclusive results are not listed. Where a call stands in place of a potency, no number is given. Calls of active or inactive are those of the source. Unless noted, calls follow the shape of the dose curve; as a rule, active = well fitted curve in the direction sought with a large enough effect; inconclusive = small, poorly fitted or top-dose-only effect, or another doubt; inactive = no such curve, though single readings can be large; an effect the other way counts as inactive or inconclusive.
# Legend:
# [1] = tested on: Zika virus NS2B-NS3 protease (unlinked complex); assay: Primary screen GU Rhodamine qHTS for Zika virus inhibitors: Unlinked NS2B-NS3 protease assay (AID 1347159); also: nearly all actives have a fitted effect of over 60% in size
# How it was run: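 A qHTS format was used, with compound concentrations ranging up to 114 microM. Each compound was preincubated with 25 nM NS2B-NS3 protease, and the substrate was then added at 1.5 microM. Curves were fitted with a 4-parameter Hill model.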
# [2] = target: Cytochrome P450 2D6 (Homo sapiens) (UniProt P10635); assay: Cytochrome P450 family 2 subfamily D member 6 (CYP2D6) small molecule antagonists: luciferase biochemical (cell-free) qHTS assay (AID 1645840; active = well fitted curve in the direction sought with a large enough effect in the repeat runs; an effect the other way counts as inactive or inconclusive; also: potency is read from the fitted curve at half-maximal effect; nearly all actives have a fitted effect of over 55% in size)
# How it was run: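 P450-Glo luminescent screen: recombinant CYP2D6 enzyme–proluciferin substrate mix preincubated with compound 10 min at room temperature, then NADPH regeneration added for 1 h at room temperature. Detection reagent added for 20 min; luciferin light read as relative luminescence units.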
# [3] = target: Cytochrome P450 2C9 (Homo sapiens) (UniProt P11712); assay: Cytochrome P450 family 2 subfamily C member 9 (CYP2C9) small molecule antagonists: luciferase biochemical (cell-free) qHTS assay (AID 1645842; active = well fitted curve in the direction sought with a large enough effect in the repeat runs; an effect the other way counts as inactive or inconclusive; also: nearly all actives have a fitted effect of over 55% in size; also: potency is read from the fitted curve at half-maximal effect)
# How it was run: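 Luminescence, after 20 min with luciferin detection reagent, reflected CYP2C9 turnover during a 1 h NADPH-driven reaction at 37C. Enzyme-substrate mix contained 0.4% bovine serum albumin and was preincubated with compound 10 min at room temperature.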
# PA-1 = assay: Primary qHTS to identify gynecologic anti-cancer compounds using libraries of approved drugs and bioactive compounds (AID 1345084); details: Gynecologic cancer cell panel viability, ATPlite luminescence, 48 h; series mostly up to 57.5 µM; also: nearly all actives have a fitted effect of over 55% in size; also: potency is read from the fitted curve at half-maximal effect
# How it was run: (§1)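 Five-point cytotoxicity, 48 h drug exposure at 37 C, 5% CO2, on cells seeded 16 h beforehand. ATP content read by ATPlite luminescence.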
# [4] = Primary fluorescence-based thiol-reactive (MSTI) qHTS assay for identification of artifact compounds. (AID 1845221);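 also: thiol-reactive compounds lower the probe fluorescence signal; nearly all actives have a fitted effect of over 65% in size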
# How it was run: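 Thiol-reactive compounds detected by quenching of 4 uM MSTI fluorescence (525/598 nm) after 1 h room-temperature dark incubation in PBS pH 7.4, 2% DMSO. qHTS titration; percent inhibition Hill-fitted against Acetyl-MSTI/MSTI controls.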
# C33A = assay: Primary qHTS to identify gynecologic anti-cancer compounds using libraries of approved drugs and bioactive compounds (AID 1345084); details: Gynecologic cancer cell panel viability, ATPlite luminescence, 48 h; series mostly up to 57.5 µM; also: nearly all actives have a fitted effect of over 55% in size; also: potency is read from the fitted curve at half-maximal effect
# How it was run: as §1
# [5] = target: Catechol O-methyltransferase (Homo sapiens) (UniProt P21964); assay: Confirmatory Screen for Target Class Profiling of Small Molecule Inhibitors of Methyltransferases (AID 1745852; calls by dose curve; also: potency is read from the fitted curve at half-maximal effect); details: MTase-Glo luminescence, SAH detection, recombinant enzyme; measured here: COMT max response; stronger effect = lower value
# [6] = target: Guanidinoacetate N-methyltransferase (Homo sapiens) (UniProt Q14353); assay: as above; details: activity change, negative = inhibition: at 57.3 µM (top of the series) unless noted
# [7] = target: Nicotinamide N-methyltransferase (Homo sapiens) (UniProt P40261); assay: as above; details: MTase-Glo luminescence, SAH detection, recombinant enzyme; measured here: NNMT max response; stronger effect = lower value
# [8] = target: Phenylethanolamine N-methyltransferase (Homo sapiens) (UniProt P11086); assay: as above; details: MTase-Glo luminescence, SAH detection, recombinant enzyme; measured here: PNMT max response; stronger effect = lower value
# CASKI = assay: Primary qHTS to identify gynecologic anti-cancer compounds using libraries of approved drugs and bioactive compounds (AID 1345084); details: Gynecologic cancer cell panel viability, ATPlite luminescence, 48 h; series mostly up to 57.5 µM; also: nearly all actives have a fitted effect of over 55% in size; also: potency is read from the fitted curve at half-maximal effect
# How it was run: as §1
# [9] = target: Cytochrome P450 1A2 (Homo sapiens) (UniProt P05177); assay: p450-cyp1a2 (AID 410; calls by dose curve; also: potency is read from the fitted curve at half-maximal effect)
# How it was run: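 Human CYP1A2 (20nM) demethylated Luciferin-ME at its Km (100uM) in 100mM KPO4. After 10 min compound preincubation, NADPH regeneration ran the reaction 60 min at room temperature. Luciferin was read by luminescence, normalized to 57 uM furafylline.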
# [10] = tested on: Zika virus NS2B-NS3 protease; assay: Primary screen GU AMC qHTS for Zika virus inhibitors (AID 1347154); also: nearly all actives have a fitted effect of over 70% in size
# How it was run: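 Unlinked Zika NS2B hydrophilic domain–NS3 protease complex at 25 nM in 10 mM Tris-HCl pH 8.0, 0.01% Tween 20, with an AMC peptide substrate. Fluorescence change (340/450 nm) over 15 min at room temperature, normalized to controls, fitted to 4-parameter Hill.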
# [11] = Primary qHTS for small molecule stabilizers of the endoplasmic reticulum resident proteome: Secreted ER Calcium Modulated Protein (SERCaMP) assay (AID 1508630)
# How it was run: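 GLuc-SERCaMP-expressing SH-SY5Y cells, pretreated 16 h with compound, are challenged with thapsigargin to empty ER calcium stores; after 4 h, coelenterazine is added directly to the medium and luminescence is imaged.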
# [12] = target: Luciferin 4-monooxygenase (Photinus pyralis) (UniProt P08659); assay: Biochemical firefly luciferase enzyme assay for NPC (AID 624030);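 also: purified P. pyralis luciferase at 10 nM with luciferin and ATP substrate; nearly all actives have a fitted effect of over 70% in size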
# How it was run: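 Purified P. pyralis luciferase at 10 nM in 50 mM Tris Acetate (final), luminescence read within 5 minutes of enzyme addition to compounds. Activity normalised to PTC124 versus DMSO; concentration-response curves classed by r2, magnitude and activity.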
# [13] = qHTS Assay for Identifying Gametocytocidal Compounds (AID 743244);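 also: actives lower the fluorescent signal which means gametocytes are killed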; details: P. falciparum 3D7 stage III-V gametocytes, alamarBlue, 72 h; max response: stronger effect = lower value
# How it was run: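 Viability read-out was resazurin reduction (alamarBlue, 24 h) measured at Ex 525/Em 598 nm. Beforehand, late-stage (III-V) 3D7 P. falciparum gametocytes at 20,000 cells/well were incubated with compound 72 h at 37C under 5% CO2.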
# astro = assay: Drug repurposing screens with cells derived from glioblastoma tumor samples (AID 1345199); details: viability, ATP luminescence, 48 h; series mostly up to 45.9 µM; also: nearly all actives have a fitted effect of over 40% in size; also: potency is read from the fitted curve at half-maximal effect
# How it was run: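 Four patient lines of CD133+ GBM neurospheres were screened at several concentrations; hits were retested in those lines plus three slower-growing GBM lines, using 48-hour treatment and ATP-based viability.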
# [14] = qHTS to identify inhibitors of the type 1 interferon - major histocompatibility complex class I in skeletal muscle: primary screen against the NCATS Mechanism Interrogation Plate v5.0 (MIPE) Libary (AID 1347411); also: nearly all actives have a fitted effect of over 65% in size; also: potency is read from the fitted curve at half-maximal effect
# How it was run: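 Immortalized human C25cl48 myoblasts with HiBit knocked into endogenous HLA-B*08:01 were stimulated with 4.0 ng/ml IFN-beta and exposed to compounds (11-point 1:3 titration, top 46 uM final) for 24 hrs at 37 C; HiBiT lytic luminescence measured.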
# Cytochrome P450 2D6 (Homo sapiens), sequence (P10635 whole entry, looked up): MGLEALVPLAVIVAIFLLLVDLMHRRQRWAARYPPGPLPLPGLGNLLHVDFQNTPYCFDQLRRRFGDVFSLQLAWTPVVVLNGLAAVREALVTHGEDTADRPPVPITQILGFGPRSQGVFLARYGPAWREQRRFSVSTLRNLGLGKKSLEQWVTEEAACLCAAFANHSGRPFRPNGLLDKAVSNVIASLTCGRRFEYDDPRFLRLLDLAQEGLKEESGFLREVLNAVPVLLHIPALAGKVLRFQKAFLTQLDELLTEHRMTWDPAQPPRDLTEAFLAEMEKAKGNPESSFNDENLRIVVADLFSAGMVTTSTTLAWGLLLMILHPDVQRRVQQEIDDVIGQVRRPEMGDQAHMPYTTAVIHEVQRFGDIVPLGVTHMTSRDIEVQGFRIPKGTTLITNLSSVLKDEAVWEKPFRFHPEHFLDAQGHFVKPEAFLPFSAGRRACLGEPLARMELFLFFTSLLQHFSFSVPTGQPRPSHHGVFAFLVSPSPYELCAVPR
# Nicotinamide N-methyltransferase (Homo sapiens), sequence (P40261 whole entry, looked up): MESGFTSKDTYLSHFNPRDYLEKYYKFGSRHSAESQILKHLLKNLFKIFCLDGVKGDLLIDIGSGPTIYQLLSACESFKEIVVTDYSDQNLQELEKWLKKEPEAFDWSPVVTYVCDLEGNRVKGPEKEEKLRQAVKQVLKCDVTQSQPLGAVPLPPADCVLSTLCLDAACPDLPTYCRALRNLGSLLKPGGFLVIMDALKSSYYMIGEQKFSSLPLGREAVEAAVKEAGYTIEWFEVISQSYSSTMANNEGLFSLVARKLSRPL
# Phenylethanolamine N-methyltransferase (Homo sapiens), sequence (P11086 whole entry, looked up): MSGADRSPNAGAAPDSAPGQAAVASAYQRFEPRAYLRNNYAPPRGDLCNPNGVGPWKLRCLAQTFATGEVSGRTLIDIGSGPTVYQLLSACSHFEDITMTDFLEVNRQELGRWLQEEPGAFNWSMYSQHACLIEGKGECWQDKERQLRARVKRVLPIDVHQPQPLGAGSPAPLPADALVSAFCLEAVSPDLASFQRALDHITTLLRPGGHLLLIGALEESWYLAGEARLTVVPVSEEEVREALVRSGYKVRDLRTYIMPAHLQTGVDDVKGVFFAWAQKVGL
# Cytochrome P450 2C9 (Homo sapiens), sequence (P11712 whole entry, looked up): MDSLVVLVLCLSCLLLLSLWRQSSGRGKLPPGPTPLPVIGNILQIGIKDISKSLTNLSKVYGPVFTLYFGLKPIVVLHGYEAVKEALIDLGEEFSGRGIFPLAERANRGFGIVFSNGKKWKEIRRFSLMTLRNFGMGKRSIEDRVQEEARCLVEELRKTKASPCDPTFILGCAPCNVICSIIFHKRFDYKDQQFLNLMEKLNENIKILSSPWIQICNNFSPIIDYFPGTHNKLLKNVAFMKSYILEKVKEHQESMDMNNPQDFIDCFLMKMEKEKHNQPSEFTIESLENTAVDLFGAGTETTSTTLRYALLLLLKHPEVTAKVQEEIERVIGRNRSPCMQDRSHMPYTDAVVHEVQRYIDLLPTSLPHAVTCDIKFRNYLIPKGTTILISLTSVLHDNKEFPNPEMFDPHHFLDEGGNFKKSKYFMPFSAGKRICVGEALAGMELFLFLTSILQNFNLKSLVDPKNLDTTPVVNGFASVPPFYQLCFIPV
# Catechol O-methyltransferase (Homo sapiens), sequence (P21964 whole entry, looked up): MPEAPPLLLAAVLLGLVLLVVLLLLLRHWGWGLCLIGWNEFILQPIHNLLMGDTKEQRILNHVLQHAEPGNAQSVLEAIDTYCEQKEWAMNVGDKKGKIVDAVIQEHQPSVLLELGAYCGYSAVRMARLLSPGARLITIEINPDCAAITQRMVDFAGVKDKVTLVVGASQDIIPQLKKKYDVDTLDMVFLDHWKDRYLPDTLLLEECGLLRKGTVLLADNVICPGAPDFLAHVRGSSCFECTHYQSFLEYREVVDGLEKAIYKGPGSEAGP
# Cytochrome P450 1A2 (Homo sapiens), sequence (P05177 whole entry, looked up): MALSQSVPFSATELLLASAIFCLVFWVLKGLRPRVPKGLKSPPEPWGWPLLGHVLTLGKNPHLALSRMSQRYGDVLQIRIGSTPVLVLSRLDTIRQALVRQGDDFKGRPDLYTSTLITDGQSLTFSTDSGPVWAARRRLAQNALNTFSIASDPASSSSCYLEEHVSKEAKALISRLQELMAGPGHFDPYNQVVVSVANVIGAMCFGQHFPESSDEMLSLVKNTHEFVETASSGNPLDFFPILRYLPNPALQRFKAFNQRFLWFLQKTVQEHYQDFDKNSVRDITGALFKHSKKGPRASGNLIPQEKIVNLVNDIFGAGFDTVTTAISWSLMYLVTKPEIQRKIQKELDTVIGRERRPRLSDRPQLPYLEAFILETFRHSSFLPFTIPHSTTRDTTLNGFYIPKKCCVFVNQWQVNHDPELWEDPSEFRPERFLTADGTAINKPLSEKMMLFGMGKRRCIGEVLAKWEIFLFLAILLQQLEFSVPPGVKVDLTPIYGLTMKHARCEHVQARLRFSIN
# Luciferin 4-monooxygenase (Photinus pyralis), sequence (P08659 whole entry, looked up): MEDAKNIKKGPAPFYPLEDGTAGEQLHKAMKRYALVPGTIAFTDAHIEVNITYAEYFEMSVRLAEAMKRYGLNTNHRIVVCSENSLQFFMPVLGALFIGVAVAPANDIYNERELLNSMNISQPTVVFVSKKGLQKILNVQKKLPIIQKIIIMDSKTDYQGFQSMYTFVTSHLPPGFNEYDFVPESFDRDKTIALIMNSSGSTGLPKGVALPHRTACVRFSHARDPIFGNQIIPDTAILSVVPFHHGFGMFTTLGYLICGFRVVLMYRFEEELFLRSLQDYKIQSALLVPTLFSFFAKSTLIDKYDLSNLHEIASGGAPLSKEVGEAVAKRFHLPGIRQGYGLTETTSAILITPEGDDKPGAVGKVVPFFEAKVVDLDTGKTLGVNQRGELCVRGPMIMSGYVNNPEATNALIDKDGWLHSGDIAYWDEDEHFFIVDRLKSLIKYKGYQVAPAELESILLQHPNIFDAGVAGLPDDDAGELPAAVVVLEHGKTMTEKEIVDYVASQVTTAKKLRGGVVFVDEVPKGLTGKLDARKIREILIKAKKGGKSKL
smiles,measurement,setting,value
OC(CNCCc1c[nH]c2ccccc12)Cn1c2ccccc2c2ccccc21 (stereo not drawn),Potency,[1],inactive
same,Potency,[2],0.268 µM (active)
same,Potency,[3],0.952 µM (active)
same,Potency,PA-1,inactive
CC(C)COc1ccc(CNC(=O)N(Cc2ccc(F)cc2)C2CCN(C)CC2)cc1,Potency,[2],5.35 µM (active)
same,Potency,[4],inactive
same,Potency,C33A,inactive
c1ccc(Cn2c(-c3ccc(OCC(C4CCNCC4)n4c(-c5ccccc5)nc5ccccc54)cc3)nc3ccccc32)cc1 (stereo not drawn),activity,[5],-14.2%
same,"activity change, negative = inhibition",[6],-5.98%
same,activity,[7],-61.3%
same,activity,[8],-1.77%
same,Potency,CASKI,inactive
same,Potency,PA-1,inactive
Clc1ccccc1CNCC1CCC(CNCc2ccccc2Cl)CC1 (stereo not drawn),Potency,[9],inactive
same,Potency,[10],inactive
same,Potency,[1],inactive
same,Potency,[11],inactive
same,Potency,[2],0.151 µM (active)
same,Potency,[3],inactive
same,Potency,C33A,inactive
same,Potency,CASKI,inactive
CCN1CCC[C@@H]1CNC(=O)c1ccc2c(c1)NC(=O)/C(=C/c1ccccc1F)S2,Potency,[1],inactive
same,Potency,[3],12 µM (active)
same,activity,[5],-24.5%
same,"activity change, negative = inhibition",[6],-8.4%
same,activity,[7],-32%
same,activity,[8],-20.2%
same,Potency,C33A,inactive
Cc1c(C(=O)NCCCO)cnn1-c1nc(-c2cccc(C(F)(F)F)c2)cs1,Potency,[1],inactive
same,Potency,[3],2.39 µM (active)
same,Potency,[4],inactive
same,Potency,C33A,inactive
same,Potency,PA-1,inactive
O=C(/C=C/n1cnc(-c2cc(C(F)(F)F)cc(C(F)(F)F)c2)n1)NNc1cnccn1,Potency,[4],inactive
same,Potency,C33A,inactive
same,Potency,CASKI,inactive
same,Potency,PA-1,10 µM (active)
CN(CC(=O)N1CCOCC1)Cc1c(Cl)cccc1NC(=O)c1ccccc1,Potency,[12],inactive
same,max response,[13],-0.892% (inactive)
same,Potency,astro,inactive
CC(=O)Nc1nc2c(Oc3cc(-c4ccc(C(F)(F)F)cc4)ncn3)cccc2s1,Potency,[1],inactive
same,Potency,[3],10.7 µM (active)
same,Potency,[4],inactive
same,Potency,C33A,inactive
C=C1C(=O)O[C@@H]2C[C@@]3(C)CCC[C@H](C)C3=C[C@H]12,Potency,[4],inactive
same,Potency,C33A,inactive
same,Potency,CASKI,inactive
same,Potency,PA-1,inactive
O=C(C1=CCN2c3c(cccc31)OC[C@H]2CN1CCOCC1)c1cccc2ccccc12,Potency,[1],inactive
same,Potency,CASKI,inactive
NC(=Nc1ccc(CCNCc2cccc(Cl)c2)cc1)c1cccs1,Potency,[2],0.477 µM (active)
same,Potency,[3],12 µM (active)
same,Potency,[4],inactive
same,Potency,PA-1,inactive
Nc1ncnc2c1c(I)cn2C1OC(CO)C(O)C1O (stereo not drawn),Potency,[10],inactive
same,Potency,[11],inactive
same,activity,[5],-96.2%
same,Potency,[6],12.1 µM (active)
same,activity,[7],-88.4%
same,activity,[8],-97.6%
C=CC(=O)Nc1cccc(C)c1Nc1ncc2cc(-c3c(Cl)c(OC)cc(OC)c3Cl)ccc2n1,Potency,[14],11.7 µM (active)
COc1cc(OC)cc(N(CCNC(C)C)c2ccc3ncc(-c4cnn(C)c4)nc3c2)c1,Potency,[14],13.1 µM (active)
CC(C)=CCC/C(C)=C/CC/C(C)=C/CSc1ccccc1C(=O)O,Potency,[9],12.6 µM (active)
same,Potency,[14],inactive
C=C1/C(=C\C=C2/CCC[C@]3(C)[C@@H]([C@H](C)OCCC(C)(C)O)CC[C@@H]23)C[C@@H](O)C[C@@H]1O,max response,[13],-1.53% (inactive)
CCC(=O)O[C@H]1CC[C@H]2[C@@H]3CCc4cc(O)ccc4[C@H]3CC[C@]12C,max response,[13],3.09% (inactive)
same,Potency,astro,12.6 µM (active)
C[C@H]1COCCN1c1cc(C2(S(=O)(=O)C3CC3)CC2)nc(-c2ccc(NC(=S)NCCO)cc2)n1,Potency,[14],0.208 µM (active)
NCCNCCN,max response,[13],9.59% (inactive)
same,Potency,astro,inactive
CN1CCC(c2c(O)cc(O)c3c(=O)cc(-c4ccccc4Cl)oc23)C1CO (stereo not drawn),Potency,[14],0.739 µM (active)
CCOC(=O)CCC(=O)O[C@H]1[C@H](O[C@@H]2[C@@H](C)[C@H](O[C@H]3C[C@@](C)(OC)[C@@H](O)[C@H](C)O3)[C@@H](C)C(=O)O[C@H](CC)[C@@](C)(O)[C@H](O)[C@@H](C)C(=O)[C@H](C)C[C@@]2(C)O)O[C@H](C)C[C@@H]1N(C)C,max response,[13],-6.05% (inactive)
same,Potency,astro,inactive
